Test results: PubChem BioAssay (Tox21)
Results filed as inconclusive are left out. Entries that show only a call come without a potency. Unmarked numbers belong to inactive results. Activity calls are given as the source filed them. Unless noted, the call rests on the fitted dose curve; in most records, active means well fitted curve in the direction sought with a large enough effect in the repeat runs; inconclusive means weak or mixed curves; inactive means no such curve, though single readings can be large; an effect the other way counts as inactive or inconclusive.

Tests used:
[1] = target: Retinoic acid receptor RXR-alpha (Homo sapiens) (UniProt P19793); assay: qHTS assay to identify small molecule agonists of the RXR signaling pathway (AID 1159527; calls by dose curve; further: nearly all actives have a fitted effect of over 35% in size)
Method in brief: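 Agonist mode; 9-cis retinoic acid positive control. HEK 293T UAS-bla reporter cells, 2% charcoal-stripped FBS, 16 hr compound exposure at 37 C/5% CO2. LiveBLAzer B/G FRET substrate 2 hr RT; ex 405, em 460/530 nm.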

[2] = qHTS assay to identify small molecule agonists of the RXR signaling pathway - cell viability counter screen (AID 1159529); further: series mostly up to about 77 µM; nearly all actives have a fitted effect of over 50% in size
Method in brief: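 Luminescence from CellTiter-Glo (30 min, RT) measured viability in the same wells as the beta-lactamase reporter readout. Cells: GeneBLAzer RXR-alpha HEK 293T, 2% charcoal-stripped FBS. Compound exposure 16 hr, 37 C.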

[3] = qHTS assay to identify small molecule antagonists of the retinoid acid receptor (RAR) signaling pathway - cell viability counter screen (AID 1159551); further: nearly all actives have a fitted effect of over 35% in size
Method in brief: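 C3RL4 RARE-luciferase line; cpds + retinol 1 uM final, 6 h, 37 C/5% CO2; CellTiter-Glo ATP luminescence, 30 min RT.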

Retinoic acid receptor RXR-alpha (Homo sapiens), sequence (P19793 whole entry, looked up): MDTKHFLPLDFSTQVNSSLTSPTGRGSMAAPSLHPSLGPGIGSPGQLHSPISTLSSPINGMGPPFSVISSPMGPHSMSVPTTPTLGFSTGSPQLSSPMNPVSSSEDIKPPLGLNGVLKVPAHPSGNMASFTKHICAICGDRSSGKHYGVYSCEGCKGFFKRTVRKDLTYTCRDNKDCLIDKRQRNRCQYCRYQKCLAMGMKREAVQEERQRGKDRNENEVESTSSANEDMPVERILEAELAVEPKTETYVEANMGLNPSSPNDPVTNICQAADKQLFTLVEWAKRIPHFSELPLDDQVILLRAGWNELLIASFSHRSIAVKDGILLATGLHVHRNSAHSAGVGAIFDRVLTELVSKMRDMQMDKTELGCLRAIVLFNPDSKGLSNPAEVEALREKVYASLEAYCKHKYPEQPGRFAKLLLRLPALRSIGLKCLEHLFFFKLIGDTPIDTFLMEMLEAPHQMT

NS(=O)(=O)c1cc(C2(O)NC(=O)c3ccccc32)ccc1Cl (centres undefined)
Potency [1]: inactive | Potency [2]: inactive

OCc1ccccn1
Potency [1]: inactive

CCCOCC(C)OCC(C)O (centres undefined)
Potency [1]: inactive | Potency [2]: inactive

C[N+](C)(C)CC[N+]1(C)Cc2c(Cl)c(Cl)c(Cl)c(Cl)c2C1
Potency [1]: inactive | Potency [2]: inactive

CCc1cc(S(=O)(=O)O)c2cc(C(C)C)cccc1-2
Potency [1]: inactive | Potency [2]: inactive

NC(=O)c1c(Cl)cccc1Cl
Potency [1]: inactive | Potency [2]: inactive | outcome [3]: inactive

C=C(C)C(=O)OCCCCCCCCCCCCCCCCCC
activation [1]: 6.68% [at 15.8 µM] | activity change, negative = cytotoxicity [2]: 15.1% [at 15.8 µM] | activity change, negative = cytotoxicity [3]: -0.339% [at 19 µM]

C=CCn1c(=O)n([C@@H]2O[C@H](CO)[C@@H](O)[C@H]2O)c2nc(N)[nH]c(=O)c21
Potency [1]: inactive | Potency [2]: inactive | outcome [3]: inactive

Nc1cc(N)cc(C(=O)O)c1
Potency [1]: inactive | Potency [2]: inactive | outcome [3]: inactive

C1CCCCCCCCCCC1
activation [1]: 0.57% [at 15.8 µM] | activity change, negative = cytotoxicity [2]: 1.49% [at 15.8 µM] | activity change, negative = cytotoxicity [3]: -2.08% [at 19 µM]

CCCCCCCCCCCCCCCCCCOCC(O)CO (centres undefined)
Potency [1]: inactive | Potency [2]: inactive | outcome [3]: inactive

CN(C)N=Nc1ccccc1
Potency [1]: inactive | Potency [2]: inactive | outcome [3]: inactive

c1ccc2cnncc2c1
Potency [1]: inactive | Potency [2]: inactive | outcome [3]: inactive

CC(C=O)Cc1ccc(C(C)C)cc1 (centres undefined)
Potency [1]: inactive | Potency [2]: inactive | outcome [3]: inactive

Cc1ncc(CSSCc2cnc(C)c(O)c2CO)c(CO)c1O
Potency [1]: inactive | Potency [2]: inactive | outcome [3]: inactive

NCCN1CCNC1=O
Potency [1]: inactive | Potency [2]: inactive | outcome [3]: inactive

Nc1ncnc2c1ncn2Cc1c(F)cccc1Cl
Potency [1]: inactive | Potency [2]: inactive | outcome [3]: inactive

CN1[C@@H]2CC[C@H]1CC(NC(=O)n1c(=O)[nH]c3ccccc31)C2 (some centres undefined)
Potency [1]: inactive | Potency [2]: inactive | outcome [3]: inactive

O=C(O)C1CCC1
Potency [1]: inactive | Potency [2]: inactive | outcome [3]: inactive

COc1cc(C)cc(O)c1
Potency [1]: inactive | Potency [2]: inactive | outcome [3]: inactive

O=C1C(CCS(=O)c2ccccc2)C(=O)N(c2ccccc2)N1c1ccccc1 (centres undefined)
Potency [1]: inactive | Potency [2]: inactive | outcome [3]: inactive

C[C@H](O)C(=O)Nc1c(I)c(C(=O)NC(CO)CO)c(I)c(C(=O)NC(CO)CO)c1I
Potency [1]: inactive | Potency [2]: inactive | outcome [3]: inactive

COc1cccc(OC)c1
Potency [1]: inactive | Potency [2]: inactive | outcome [3]: inactive

C#CC(O)C(CC)CCCC (centres undefined)
Potency [1]: inactive | Potency [2]: inactive | outcome [3]: inactive

CCCCCCCCCCCl
Potency [1]: inactive | Potency [2]: inactive | outcome [3]: inactive
